Assay outcomes (PubChem BioAssay)
AmpC inh no detg = qHTS Inhibitors of AmpC Beta-Lactamase (assay without detergent); P00811; AmpC nitrocefin hydrolysis, absorbance 480 nm, 0.0001% Triton; Potency, µM (doses to about 57.1 µM), actives largely listed as inhibitors; 0.52% of 330,000 active; AID 485341, 2010; note: nearly all actives have a fitted effect of over 20% in size
Target sequence (P00811 whole entry, looked up): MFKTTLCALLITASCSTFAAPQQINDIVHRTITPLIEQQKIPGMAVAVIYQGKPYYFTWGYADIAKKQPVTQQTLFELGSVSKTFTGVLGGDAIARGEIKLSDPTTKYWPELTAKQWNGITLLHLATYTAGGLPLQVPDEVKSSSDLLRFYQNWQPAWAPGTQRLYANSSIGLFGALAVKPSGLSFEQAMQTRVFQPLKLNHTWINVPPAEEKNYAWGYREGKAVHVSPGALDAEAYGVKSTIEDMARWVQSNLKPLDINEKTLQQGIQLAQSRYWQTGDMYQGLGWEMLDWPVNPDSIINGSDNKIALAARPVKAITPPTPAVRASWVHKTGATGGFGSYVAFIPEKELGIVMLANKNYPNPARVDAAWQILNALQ
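20 mM phosphate pH 7.0 + 0.01% (detergent screen) or 0.0001% Triton X-100; 5.3 nM AmpC reagent; cpd preinc 15 min RT; nitrocefin (800 uM stock) to start; A480 q20 s × 4 min; Activity was normalised to no-enzyme and no-compound control wells.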
Vaccinia mCherry = qHTS for Stage-Specific Inhibitors of Vaccinia Orthopoxvirus: mCherry Reporter Primary qHTS; Vaccinia virus mCherry reporter infection, fluorescence; Potency, µM (highest dose often 36.5 µM), usual class: inhibitors; 0.63% of 310,000 active; AID 720579, 2013; calls by dose curve; tested in A549 cells; note: nearly all actives have a fitted effect of over 35% in size
Vaccinia Venus = qHTS for Stage-Specific Inhibitors of Vaccinia Orthopoxvirus: Venus Reporter Primary qHTS. Potency, µM (top dose mostly 36.5 µM), most hits filed as inhibitors. 0.46% of 330,000 active. Vaccinia virus Venus reporter expression, fluorescence; calls by dose curve; tested in A549 cells; note: nearly all actives have a fitted effect of over 30% in size
SARS PLpro yeast-1 = qHTS of Yeast-based Assay for SARS-CoV PLP; S. cerevisiae expressing SARS-CoV PLpro, growth rescue; Potency, µM (top dose mostly 32.9 µM), usual class: activators; 0.19% of 330,000 active; AID 485353, 2010; calls by dose curve; note: nearly all actives have a fitted effect of over 55% in size
AmpC inh detg = qHTS Inhibitors of AmpC Beta-Lactamase (assay with detergent) | AID 485294, 2010 | P00811 | Potency, µM (doses to about 114 µM), actives largely listed as inhibitors | 0.041% of 370,000 active | AmpC hydrolysis of nitrocefin, absorbance 480 nm, 0.01% Triton; note: nearly all actives have a fitted effect of over 25% in size
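AmpC (5.3 nM in the dispensed reagent) in 20 mM phosphate pH 7.0 with 0.01% (detergent screen) or 0.0001% Triton X-100 was preincubated with compounds for 15 min at room temperature. Nitrocefin was then added from an 800 uM solution, and hydrolysis was followed at 480 nm.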
SARS PLpro yeast-2 = qHTS of Yeast-based Assay for SARS-CoV PLP: Hit Validation; shares compounds with SARS PLpro yeast-1; calls only; 19% of 1,000 active; yeast expressing SARS-CoV PLpro, growth phenotype rescue; call rule not given here
A number is an active result; n = inactive; u = inconclusive; x = no result shown; + = active, no number; ! = not active in a repeat; [ ] = remark or other dose. Compounds with a hit are over-represented: about 1.3% of the library has one in this group of screens. Unless noted, calls come from the whole dose curve; as a rule, active = well fitted curve in the direction sought with a large enough effect; inconclusive = small, poorly fitted or top-dose-only effect, or another doubt; inactive = no such curve, though single readings can be large; an effect the other way counts as inactive or inconclusive.

SMILES	AmpC inh no detg	Vaccinia mCherry	Vaccinia Venus	SARS PLpro yeast-1	AmpC inh detg	SARS PLpro yeast-2
CC(=O)N/C(=C\c1cccc([N+](=O)[O-])c1)C(=O)NC1CCCCC1	n	n	n	u	n	n
COc1cc(NC(=O)c2cccc([N+](=O)[O-])c2C)ccc1NC(=O)c1ccco1	n	n	n	2.8µM	n	n
CSc1nnc(COc2ccc(C)cc2)n1N	n	x	x	u	n	n
CCOc1ccccc1NC(=O)C(=O)NCCc1sc(-c2cccc(F)c2)nc1C	x	n	n	x	n	x
Cn1cc([C@]2(O)C(=O)N(c3ccccc3)c3ccccc32)c2ccccc21	x	n	n	x	x	x
CC(C)C(CCNC1CCN(C)CC1)c1ccc(Cl)cc1 (configuration not stated)	n	x	x	n	n	x
CC(=O)N/C(=C/c1ccccc1)C(=O)NC(Cc1ccccc1)C(=O)O (configuration not stated)	n	n	n	u	n	n
Cc1cccc2c1N(C)C(=O)C2=O	n	n	n	n	n	x
Cc1ccc(CN(Cc2ccco2)C(=O)c2oc3ccc(C)cc3c2C)cc1	x	n	n	x	n	x
CC1CN(C(=O)Cn2c(C(F)(F)F)nc3ccccc32)CC(C)O1 (configuration not stated)	n	n	n	u	n	n
O=C(NCC1Cc2cc(F)cc(-c3cnccn3)c2O1)c1cccc(-c2ccccc2F)c1 (configuration not stated)	x	n	n	x	x	x
CCn1c(-c2ccccc2F)nc2cc(NC(C)=O)cc(C(=O)NCc3ncc(C)[nH]3)c21	x	n	n	x	x	x
C#CC[N+]1(CC#Cc2ccc(C)cc2)CCCCC1	n	n	n	20µM	n	n
O=C(CC(NC(=O)c1ccccc1)c1ccccc1)Nc1cccc2ccccc12 (configuration not stated)	n	n	n	u	n	n
O=S(=O)(c1ccc(Cl)cc1)N1CCCC(c2nc(-c3ccc(F)cc3)no2)C1 (configuration not stated)	n	n	n	n	n	x
C[C@H](CO)N1C[C@H](C)[C@@H](CN(C)Cc2ccccc2)Oc2c(NC(=O)Cc3ccccc3)cccc2C1=O	n	n	u	n	x	x
O=C(NC(Cc1ccccc1)C(=O)O)/C(=C/c1ccccc1)NC(=O)c1ccccc1 (configuration not stated)	n	n	n	n	n	x
O=C(NC1CC1)c1cccc2c1C(=O)c1ccc(N3CCC(N4CCCCC4)CC3)cc1S2(=O)=O	x	n	n	x	x	x
CCOc1ccc(-c2nnc3ccc(SCC(=O)Nc4nc5ccccc5s4)nn23)cc1	n	n	n	u	u	n
O=C(N/N=C/c1ccncc1)c1cnccn1	n	n[7.34 µM]	n[7.34 µM]	n	n	x
Oc1c(C(c2ccc(Cl)cc2)N2CCCC2)cc(Cl)c2cccnc12 (configuration not stated)	n	13µM	u	x	n	n
COC(=O)C1=C(C)N(Cc2ccccc2)C(=NCCc2cccnc2)N[C@H]1c1ccccc1	n	n	n	n	u	x
Cc1cccc(-c2ccc3ncnc(NCc4cccnc4)c3c2)c1	n	x	x	6.3µM!	n	n
Oc1c(C(Nc2ccccn2)c2cccnc2)cc(Cl)c2cccnc12 (configuration not stated)	n	u	u	2.5µM	n	n
COc1ccc(CCNC(=O)Cn2nnc(-c3ccc(Cl)cc3)n2)cc1OC	x	n	n	x	n	x
SMILES	AmpC inh no detg	Vaccinia mCherry	Vaccinia Venus	SARS PLpro yeast-1	AmpC inh detg	SARS PLpro yeast-2
CCC1CCC2(CC1)NNC(=S)NN2	n	n	n	8.9µM	n	n
COC(=O)c1ccc(C(=O)NCC2Cc3cccc(-c4ccc(C(=O)OC)cn4)c3O2)cc1 (configuration not stated)	x	n	n	x	x	x
CC(C)(CO)NC(=O)c1cnn(-c2nccc(-c3ccc4c(c3)OCO4)n2)c1C1CC1	x	n	n	x	x	x
CCn1c(=O)cc(OCC(=O)Nc2ccc(C)cn2)c2ccccc21	n	x	x	n	u	x
CCn1c(O)c(/C=C/C=C/C=Nc2ccccc2)sc1=S	n	n	n	n	n	x
Cc1ncc2c(c1CNC(=O)/C=C/c1cccs1)CCN(C(=O)c1ccc3c(c1)OCCO3)C2	x	n	n	x	x	x
CC(COC(=O)c1ccccc1)(COC(=O)c1ccccc1)/[N+]([O-])=C/c1ccccc1	n	n	n	u	n	n
Cc1ccc(CNC(=O)c2cn(C3CCCCC3)c(=O)c3c2c2ccccc2n3C)o1	n	n	n	u	n	+
